Assay outcomes: PubChem BioAssay, Sanford-Burnham Center for Chemical Genomics
Hits are enriched below; roughly 31% of the tested compounds scored in any of these assays.
CYP2C9 act – human CYP2C9 activators, primary screen, biochemical, luminescence | AID 1024, 2008 | recombinant CYP2C9, luciferin-H conversion; hits give high values; factor 1 = untreated enzyme, 0 = blocked | activation factor at 5 µM | 96,000 compounds, 1.4% hits;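 active = activation factor of 2 or more for CYP2C9 at a 5 µM dose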;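 also: 0 = sulfaphenazole-blocked wells and 1 = vehicle-only wells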
CYP2C19 inh – blockers of cytochrome P450 2C19 activity – biochemical, luminescence, ADME assay, primary screen; inhibition, % at 5 µM; 96,000 compounds, 21% hits; CYP2C19 Supersomes, luciferin-H EGE luminescence, 30 min; P33261;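 active = CYP2C19 inhibition above a set limit at 5 µM in the primary screen, cut at about 50% in these data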;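 also: plate controls were negative control wells for no effect and 2.5 mM tranylcypromine positive control for full effect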
PLAP act – PLAP enzyme activators, biochemical, luminescence, HTS | purified PLAP enzyme, luminescent substrate read-out; hits give high values | activation fold at 20 µM | 96,000 compounds, 1.2% hits | AID 696, 2007; in the data active = activation fold above about 2
Target sequence (P05187 whole entry, looked up): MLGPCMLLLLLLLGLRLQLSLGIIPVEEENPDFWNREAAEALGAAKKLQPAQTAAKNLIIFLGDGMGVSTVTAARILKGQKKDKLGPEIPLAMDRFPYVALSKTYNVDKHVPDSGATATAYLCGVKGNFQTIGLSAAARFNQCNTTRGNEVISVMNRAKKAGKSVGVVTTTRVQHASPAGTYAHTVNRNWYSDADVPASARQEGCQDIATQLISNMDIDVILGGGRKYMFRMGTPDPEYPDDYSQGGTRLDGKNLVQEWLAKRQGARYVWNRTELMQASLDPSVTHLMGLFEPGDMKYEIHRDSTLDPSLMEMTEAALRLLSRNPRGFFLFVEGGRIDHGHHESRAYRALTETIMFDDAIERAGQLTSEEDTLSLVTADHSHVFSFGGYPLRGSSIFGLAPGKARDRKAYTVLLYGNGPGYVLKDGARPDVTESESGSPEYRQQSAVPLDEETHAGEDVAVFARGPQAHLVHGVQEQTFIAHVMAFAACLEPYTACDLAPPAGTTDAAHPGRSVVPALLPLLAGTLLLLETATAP
CYP2C19 act – human CYP2C19 activators, primary screen, biochemical, luminescence; Cytochrome P450 2C19 (Homo sapiens), P33261; recombinant CYP2C19, luciferin-H EGE luminescence; hits give high values; 0 = fully inhibited enzyme, 1 = untreated enzyme; activation factor at 5 µM; 96,000 tested, under 10 active;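 active = activation factor of at least 2 at 5 µM in the primary screen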;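 also: 0 = wells with 2.5 mM tranylcypromine and 1 = vehicle-only wells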
CYP2C9 inhib – blockers of cytochrome P450 2C9 activity – biochemical, luminescence, ADME assay, primary screen; P11712; CYP2C9 Supersomes, luciferin-H conversion; inhibition, % at 5 µM; 96,000 compounds, 20% hits;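 active = blocking of liver enzyme CYP2C9 beyond about 50% at 5 µM, limit read from the data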
Active calls of the source: *.

SMILES | CYP2C9 act | CYP2C19 inh | PLAP act | CYP2C19 act | CYP2C9 inhib
Cc1ccc(C(=O)/C=C/c2cn(CN3CCN(C)CC3)c3ccccc23)cc1 | 0.2 | 31.8 | 1.1 | 0.7 | 79.2*
CCC(C)S(=O)(=O)c1snnc1C (stereo not given) | 1.1 | 3.5 | 0.8 | 1 | -12.3
Cc1ccc(-c2cc(C(F)F)n3ncc(C(=O)N4CCN(c5ccccn5)CC4)c3n2)cc1 | 0.4 | 46.4 | 1.5 | 0.5 | 56.8*
COc1ccc(NS(=O)(=O)c2ccc3c(c2)oc(=O)n3C)c(OC)c1 | 0.7 | 96.3* | 1 | 0 | 29.6
O=C(NCc1cccs1)Nc1cccs1 | 0.9 | 18.9 | 1.1 | 0.8 | 6.1
O=C(O)c1ccc(S(=O)(=O)c2ccc3c(c2)C(=O)N(Cc2ccco2)C3=O)cc1 | 1 | -24.2 | 1.1 | 1.2 | 3.5
CCc1ccc(C(=O)CCC2CCCCC2=O)cc1 (stereo not given) | 0.9 | 40.4 | 0.9 | 0.6 | 10.0
CCCCNC(=O)C1CC(c2c(Cl)cccc2Cl)=NO1 (stereo not given) | 4.8* | 27.2 | 1 | 0.7 | -384.7
CCC(=O)N1CCCc2cc(S(=O)(=O)N3CCN(c4ccccc4F)CC3)ccc21 | 0 | 95.5* | 1.8 | 0 | 99.9*
O=C(CNS(=O)(=O)c1cccs1)N1CCN(c2ccccn2)CC1 | 1.2 | 1.9 | 1 | 1 | -17.0
O=S(=O)(c1ccc(OCC(O)CN2CCCC2)cc1)N1CCOCC1 (stereo not given) | 0.6 | -0.3 | 1.3 | 1 | 38.1
CCOC(=O)C1=C(C)OC(N)=C(C#N)C1c1cc2c(cc1Br)OCO2 (stereo not given) | 0.6 | 93.3* | 1.1 | 0.1 | 41.5
COc1ccc(C2Oc3ccccc3N2C(C)=O)cc1 (stereo not given) | 0.3 | 63.5* | 1 | 0.4 | 68.8*
Clc1ccc(-n2c(SCc3nc4ccccc4[nH]3)nnc2-c2ccncc2)cc1 | 0.2 | 98.7* | 1.5 | 0 | 84.3*
O=C(/C=C/c1ccccc1Cl)NCc1ccccc1 | 2.1* | 7.6 | 0.9 | 0.9 | -110.0
CC(C)NC(=O)c1onc(CSc2cccc3ccccc23)c1C(=O)O | 0 | 31.8 | 1.2 | 0.7 | 95.2*
Cc1nn(CC(=O)NCc2cccc3ccccc23)c(=O)c2ccccc12 | 2.2* | -1.0 | 0.8 | 1 | -115.4
CCN(Cc1ccccc1)S(=O)(=O)c1nc2nc(C)c(C)c(C)n2n1 | 1.3 | 34.3 | 0.9 | 0.7 | -30.1
Cc1c([N+](=O)[O-])cc(C(=O)Oc2ccc(Br)cc2C(=S)N2CCCCC2)cc1[N+](=O)[O-] | 0.7 | 54.0* | 0.9 | 0.5 | 33.0
CN(Cc1ccccc1)C(=O)CCCn1c(=O)[nH]c2cc(Cl)ccc2c1=O | 1 | 81.9* | 1.1 | 0.2 | -0.2
COc1ccc(NC(=O)/C(Cl)=C(/Cl)S(=O)Cc2ccccc2)cn1 (stereo not given) | 0.1 | 50.8* | 0.8 | 0.5 | 92.2*
CCOC(=O)Nc1c(O)ccc2oc(C)c(-c3ccccc3)c12 | 0.8 | 21.3 | 1 | 0.8 | 23.8
O=C(OCn1nnc2ccccc2c1=O)c1cccs1 | 1 | 20.1 | 0.9 | 0.8 | -3.8
CCn1c(SCC(=O)Nc2ccc3c(c2)c2ccccc2n3CC)nnc1-c1cnccn1 | 1.4 | 53.1* | 1.6 | 0.5 | -44.4
COc1ccc(OC)c(CNc2nc3ccccc3n2CCN2CCCCC2)c1 | 0.8 | 54.7* | 1.4 | 0.5 | 16.7
SMILES | CYP2C9 act | CYP2C19 inh | PLAP act | CYP2C19 act | CYP2C9 inhib
Cc1ccccc1Cn1cnc2c(NS(C)(=O)=O)c(C)c(C)cc21 | 0.6 | 44.9 | 1.2 | 0.6 | 39.1
CCCN1/C(=C(/C#N)C2=NS(=O)(=O)c3ccccc32)N(C)c2ccccc21 | 1 | 14.6 | 1.1 | 0.9 | -0.3
Cc1ccc(N2CC(C(=O)N3CCc4ccccc4C3)CC2=O)cc1 (stereo not given) | 0.3 | 36.8 | 1 | 0.6 | 66.8*
CC(=O)C1=C(Nc2ccc(C)cc2)CC(C)(O)C(C(C)=O)C1c1ccco1 (stereo not given) | 0.8 | 39.7 | 1.1 | 0.6 | 21.8
Cc1[nH]nc(SCC(=O)N2CCC(C)CC2)c1[N+](=O)[O-] | 0.8 | 48.2 | 1.3 | 0.5 | 20.0
Cc1cc(Cl)ccc1OC(C)C(=O)Nc1ccccc1N1CCOCC1 (stereo not given) | 0 | 90.0* | 1.3 | 0.1 | 96.9*
CCCn1c(-c2ccc(OC)cc2)nc2ccccc21 | 0.9 | 10.6 | 0.8 | 0.9 | 9.5
Cc1nn(C)cc1/C=C/C(=O)c1ccccc1 | 0.9 | 34.8 | 0.8 | 0.7 | 14.8
Cn1c(=O)[nH]c(=O)c2c1nc(NCCCn1ccnc1)n2Cc1ccc(F)cc1 | 0.2 | 68.1* | 1.5 | 0.3 | 77.5*
c1ccc(N2CCN(c3ccccc3)C2c2ccncc2)cc1 | 0.1 | 86.7* | 1.1 | 0.1 | 89.7*
CC(=O)c1c(C(C)=O)c(C)n(-c2ccc(O)cc2)c1C | 0.5 | 37.3 | 1 | 0.6 | 46.7
Cc1cccc(Nc2nc(-c3ccc4c(c3)OCCO4)cs2)c1 | 0.1 | 49.1 | 0.9 | 0.5 | 86.3*
O=C(c1ccco1)N1CCN(CC(O)COc2ccc3oc4ccccc4c3c2)CC1 (stereo not given) | 0.5 | 14.8 | 1.2 | 0.9 | 50.7*
O=C(CCCNS(=O)(=O)c1cccc2nsnc12)NCc1ccc(F)cc1 | 1.2 | 4.8 | 1.1 | 1 | -19.6
O=C(COc1ccccc1)Nc1ccc(CSc2ccccc2)cc1 | 1 | -3.2 | 1 | 1 | -2.8
CCC(=O)Nc1cc(C(F)(F)F)ccc1N1CCOCC1 | 0.7 | 31.8 | 1.1 | 0.7 | 30.5
O=C(CN(CCO)c1ccccc1)NC12CC3CC(CC(C3)C1)C2 | 0.9 | 37.1 | 1.2 | 0.6 | 6.4
O=C(Cc1cccs1)N1CCN(c2ccccn2)CC1 | 0.7 | 52.1* | 0.8 | 0.5 | 28.7
COc1ccc(C(=O)Oc2ccc(=O)n(-c3ccccc3)n2)cc1 | 1 | -9.0 | 0.9 | 1.1 | 3.2
Cc1cc(Cl)ccc1OCCCC(=O)N1CCCc2ccccc21 | 0.8 | 20.9 | 1.4 | 0.8 | 20.6
CCOC(=O)C1=C(N)OC2=C(C(=O)CC(C)(C)C2)C1c1cccnc1 (stereo not given) | 0.3 | 75.5* | 0.9 | 0.2 | 71.2*
O=C(CSc1nnc(SCc2ccc(Cl)cc2)s1)N1CCOCC1 | 1.1 | -3.5 | 0.9 | 1 | -9.0
O=C(NCc1ccco1)c1cc(C(=O)C2CC2)c[nH]1 | 0.9 | 15.0 | 0.9 | 0.8 | 14.3
O=C(Nc1ccc(Cl)c(Cl)c1)N1CCSC1c1ccco1 (stereo not given) | 0.4 | 43.1 | 0.8 | 0.6 | 59.1*
CCOc1ccc2c(c1)-c1c(ssc1=S)C(C)(C)N2 | 0.3 | 71.6* | 0.8 | 0.3 | 71.6*
O=C1CSC(=S)N1c1cccnc1 | 1.2 | -21.0 | 1.1 | 1.2 | -17.7
